ChEMBL document CHEMBL4513216, “Probing the Open Global Health Chemical Diversity Library for Multistage-Active Starting Points for Next-Generation Antimalarials” (ACS Infect Dis, 2020)
In all, about 69,000 compounds went through this assay and about 8,600 (12%) showed an effect of 50% or more. What follows is part of a selection rich in strong results, with near analogues and random picks from the rest.

Test system: Plasmodium berghei
Assay: Screen against P. berghei liver stage (PbLuc), transformed with Luciferase, at 10uM
Format: functional, HepG2
Details: tested at 10 uM

SMILES | INHIBITION [%]
CC(=O)c1cccc(NC(=O)Cn2cc(I)cn2)c1 | -1.58
O=C(CN1CCC(OCC2CCCO2)CC1)NCC(F)(F)F (centres undefined) | 1.2
COCCN1CCN(Cc2coc(-c3ccccc3Cl)n2)CC1 | 63.8
Cc1nnc(Nc2cccc(C3CCN(CCO)CC3)n2)s1 | 13.6
CC1CCC(O)(CSc2nnnn2C)CC1 (centres undefined) | 4.52
COc1ccc(-c2noc(CN3CCc4cncnc4C3)n2)cc1 | 40.3
CC(C)NC(=O)NCc1cc(-c2cccc(Cl)c2)nn1C | 13
Cc1ccc2c(c1)C(=O)CC1(CCN(Cc3ccccc3)CC1)O2 | -13.2
CCS(=O)(=O)N1CCCCC1c1nc(C)no1 (centres undefined) | 20.1
Cc1cc(C(F)(F)F)nc(C2CCCN2S(C)(=O)=O)n1 (centres undefined) | 20.2
COCC(=O)N1C[C@@H](c2cccc(OC)c2)[C@@]2(CCCCC(=O)N2)C1 | -4.87
Cc1ccc(C(=O)N(C)Cc2ccc3c(c2)OCO3)c(=O)[nH]1 | 17.8
N#Cc1cccc(C(=O)N2CC[C@H]3[C@H]2CCN3CC2CC2)c1 | 12.4
O=C1CC2(CCN(Cc3cccs3)C2)CN1c1cccc(F)c1 (centres undefined) | 59.2
Cc1ccc(CNS(=O)(=O)C=c2[nH]c(=O)n3cccc3c2=O)cc1 | 0
COc1cccc2cc(CNC(=O)N3CCS(=O)(=O)CC3)oc12 | 23.5
CNC(=O)c1cccnc1NCc1ccc(Cn2cccn2)cc1 | 21.9
CCc1nc(CN2CCN(C(=O)C3(C#N)CCCCC3)CC2)cs1 | -9.37
CCNc1nc(C)c(C(=O)N(C)Cc2nc(CC)no2)s1 | 20.9
CC(C)NC(=O)C[C@@H]1CCNC[C@@H]1Cc1cc(-c2ccccn2)on1 | -14.2
Cc1nc2c(c(C)c1CC(=O)Nc1ccccc1F)c(=O)[nH]n2C | 60.9
CNC(=O)c1cnc2n1CCN(Cc1cccnc1)C2 | 49.1

SMILES | INHIBITION [%]
CCn1cc(C(=O)NCCN2CCCc3ccccc32)c(C)n1 | 12.9
CN(C)C(=O)CC1CC2(CCN(Cc3ccco3)CC2)c2ccccc21 (centres undefined) | 75
CC(C)(N)C(=O)N1CCCC(C(=O)c2ccc(C(C)(C)C)cc2)C1 (centres undefined) | 36.8
O=C(c1cc(Cl)c[nH]1)N(CCCO)Cc1cccnc1 | 39
CN(C)CC1CN(Cc2cc(Cl)cc3cccnc23)CCO1 (centres undefined) | 23.4
CCn1cnnc1C1CCN(C(=O)c2cccc(N(C)C)c2)CC1 | 39.7
CCN1CC[C@]2(CN(Cc3nccs3)C[C@H]2c2ccccc2)C1=O | 13.7
Cc1noc2ncc(C(=O)N3CCCC(n4ccnc4C)C3)cc12 (centres undefined) | 32.3
CN(C)C(=O)[C@H]1CCS(=O)(=O)[C@@H]2CN(c3ncc(F)cn3)C[C@H]12 | 54.8
CCN1CCN(C2CCN(C(C(N)=O)c3ccc(F)cc3)CC2)C1=O (centres undefined) | 16.6
Cc1nc(CN2CCC3(CCCN(Cc4cnn(C)c4)C3)C2=O)cs1 (centres undefined) | -0.912
O=C(C1CC1)N1CCC[C@]2(C[C@@H](OCc3ccncc3)CO2)C1 | 10.5
COc1ccc(CN(C)[C@@H]2CN(C(=O)c3cccn3C)C[C@H]2O)cc1 | 32.8
Cc1cc(C(=O)N2CCCC3(COCCN(CCN(C)C)C3)C2)no1 (centres undefined) | 56.1
CCC=C(C)C(=O)NCc1ccnc(OC)c1 | 42.3
CC1CCCN(CC(=O)N2CCC(c3ncc4c(n3)CCNC4)CC2)C1 (centres undefined) | 25
Cc1cnc(CN(C)C2CCN(CCn3cc(C#N)cn3)C2)o1 (centres undefined) | 44.8
Cc1nc(C2CCCN(C(=O)c3cnn(C4CCCCC4)c3)C2)no1 (centres undefined) | -25.9
Cc1ccc(NC(=O)N2CCC3(CCC(C(=O)N(C)C)O3)CC2)cc1 (centres undefined) | 46.6
COc1ccccc1C(=O)N1CCN(C(=O)Cc2ccccn2)CC1 | -36.1
Cc1ncoc1C(=O)N1CCOC(CCCC(C)C)C1 (centres undefined) | -7.81
Cn1cccc1-c1cc(C(=O)NCCCc2csc(N)n2)[nH]n1 | 35

SMILES | INHIBITION [%]
O=C(c1cn(-c2ccccc2)nn1)N1CCOCC(O)C1 (centres undefined) | -28.1
c1cncc(C2COC3(CCN(CC4CC4)CC3)C2)c1 (centres undefined) | -18.2
Cc1ccc(CN2CCc3ncnc(-c4ccc(F)cc4)c3CC2)o1 | 13.7
CCOc1ncccc1NC(=O)N1CCN(c2ccc(O)cc2)CC1 | -5.845
CC(CCN(C)C)NC(=O)c1cccc(C(F)(F)F)c1F (centres undefined) | 66.5
Cn1cc(CN2CC[C@H]3OCC[C@@H](C(=O)NC4CCCC4)[C@@H]3C2)cn1 | 10
O=C(C1CC(F)(F)C1)N1C[C@@H]2CN(CC3CCCC3)CCO[C@@H]2C1 | 20.6
O=C(CN1CCc2cncnc2C1)NC(c1ccccc1)C1CC1 (centres undefined) | 24.4
Cc1n[nH]c(C2CN(C(=O)c3cc(Cl)c[nH]3)CCO2)n1 (centres undefined) | 31.6
O=C(N1CCOCC1)N1CCc2ncnc(NC3CCC3)c2CC1 | -2.35
CN(C)c1cccc(C(=O)N2C[C@@H]3CC[C@H]2CN(C(=O)C2CCC2)C3)c1 | 50.3
CNS(=O)(=O)c1ccc(CN2CCC(c3ccncc3)CC2)cc1 | 54.1
CCNc1cc2c(nn1)CCN(C(=O)c1cc(C)n(C3CC3)c1C)C2 | 35.9
CC(C)NC(=O)[C@H]1C[C@@H]2[C@@H](C1)OCCN2Cc1ccsc1 | 16.9
O=C(O)[C@@H]1CN(C(=O)NCC2CCCCC2)C[C@H]1c1ccccn1 | -43.5
COc1ccc2cc(NC(=O)CCNc3nc(C)cc(C)n3)cnc2c1 | 73
CCN1CCC2(CCC(=O)N2Cc2cccc(C)n2)CC1 | -6.77
Cc1cc(NC(=O)NCC(O)c2ccc(F)c(F)c2)n(C)n1 (centres undefined) | 21.8
NC(=O)N1CCCN(CCc2nc(-c3cccc(Cl)c3)no2)CC1 | 2.22
O=S(=O)(C1CC1)N1CCc2ncnc(-c3ccncc3)c2CC1 | 12.1
c1ccc(-c2cc(CNCCCC3CCOC3)c3nnnn3c2)cc1 (centres undefined) | 74.9
Cc1cc(C(=O)N2CCn3cc(CN4CCOCC4)nc3C2)no1 | 68.4

SMILES | INHIBITION [%]
Cc1occc1C(=O)N1CC[C@H]2C[C@@H](c3nnc(C4CC4)o3)O[C@@H]2C1 | 68.4
CCOCc1nn(C)c2c1CN(CCO)CC2 | 27.6
CC(C)Nc1ncnc2c1CCN(C(=O)N1CCOCC1)CC2 | 75.4
Cn1cc(-c2cc(C(F)F)n3nc(CCC(=O)O)nc3n2)cn1 | -24.1
Cc1n[nH]cc1CNC1CCN(c2ccc(F)cc2)CC1 | 49.9
Cc1cnc(N2CCC3(CC2)CC3CNC(=O)C2CCC2)nc1 (centres undefined) | 50.7
CNC(=O)CN1CC[C@H]2CN(C(=O)c3ccc(C)cc3)C[C@H]2C1 | -99.2
N#CCCN1CC(O)CN(C(=O)c2cccc(C(F)(F)F)c2)CC1=O (centres undefined) | 57
COCCN(C)C[C@@H]1CN(C(=O)c2cccc(Cl)c2)C[C@@H]1CO | 10.7
O=c1cc(N2CCOCC2)cnn1CCc1ccc(F)cc1 | -0.529
Cc1ncsc1-c1nnc(C2CCN(Cc3ccccc3Cl)CC2)o1 | 29.3
CC1CCCN(c2ccccc2OCC(=O)NC2CC2)C1 (centres undefined) | 42.6
CCn1ccnc1CN1CCN(CCc2ccccn2)CC1C (centres undefined) | 13.8
CC(C)SCc1cccc(NC2CCN(C)C2=O)c1 (centres undefined) | -13.9
CCc1nc(C)c(C(=O)N2C[C@@H]3CC[C@H]2CN(S(=O)(=O)N(C)C)C3)s1 | 40.7
COc1ccccc1C(O)CNC(=O)NCc1csc(C)n1 (centres undefined) | 13.3
Cc1cccc(N2CCN(CCC(=O)NCc3nnc[nH]3)CC2)c1 | -10.6
c1csc(CN2Cc3nccn3CC(Cn3cncn3)C2)n1 (centres undefined) | 28.5
Cc1noc(C)c1CNc1cccc(C(=O)N(C)c2ccccc2)c1 | 59.1
COc1ccc(C2(C(=O)N3C[C@@H](C(=O)O)[C@H](C(C)C)C3)CC2)cc1 | -17.3
CCOc1ccc(-n2nnc(C(=O)O)c2-c2ccncc2)cc1 | 15
O=C1COc2cc(C(=O)NS(=O)(=O)c3cccc(Cl)c3)ccc2N1 | 47

SMILES | INHIBITION [%]
COc1ccc(-c2nc(CN3CCCS3(=O)=O)co2)cc1 | -91.4
O=C(COc1ccccc1F)NCC(O)(c1ccccc1)C1CC1 (centres undefined) | -22.7
CC(C)n1ccnc1C1CCCN(c2ccncc2F)C1 (centres undefined) | 32.1
O=C(NCc1ccccc1)N1C[C@@H]2C[C@H](C(=O)N3CCCC3)[C@H](C1)O2 | 15.3
COc1cccc2ccc(CN3CCN(c4ncccc4C)CC3)nc12 | 61.1
Cc1cccc(CNCC2COC3(CCCCC3)O2)c1C (centres undefined) | -3.77
CC(C)N1CCC(CC(=O)NC(C(=O)O)c2cccc(F)c2)CC1 (centres undefined) | 36.7
CC(C)c1nc(CN(C)C(=O)CCNC(=O)c2ccccc2F)no1 | 12.4
Cc1nsc(C(=O)NCCc2cccs2)n1 | -12.1
Cc1cnc(CN(C)C2CCN(CC(=O)Nc3nncs3)C2)o1 (centres undefined) | 20.9
Cc1cc(-c2nn3c(C4CCC4)nnc3s2)on1 | 34.6
Cn1cc(N2CC[C@@H]3CN(Cc4ccncc4)C[C@H]3C2=O)cn1 | 58.4
COc1ccc(C(=O)N2C[C@@H]3CC[C@H]2CN(C)C3)cc1Cl | 32.3
Cc1nc(Nc2ncccn2)cc(C2CCCN2C)n1 (centres undefined) | 0.301
Cc1nc(CN2CCN(Cc3ccoc3)Cc3cccnc32)cs1 | 21.6
COc1ccccc1CC1CCCN(CC(=O)NC2CC2)C1 (centres undefined) | -25.9
CN(C)C(=O)[C@H]1C[C@H]2CN(S(=O)(=O)c3ccccc3)C[C@@H]1O2 | 33.4
CN(C)c1nccc(N2CCO[C@H]3CN(CC4CCOCC4)C[C@H]32)n1 | 36.8
COc1cc(CN(Cc2ccccn2)CC(C)C)cc2c1OCO2 | 36.2
Cc1nc(N2CCCCC2)ncc1-c1cc(=O)[nH]c(N2CCCC2)n1 | 68.1
CC(=O)c1c(F)cccc1N1CCC(NS(=O)(=O)c2ccccc2)CC1 | 78
